Data published in the supplement of paper PMC10849652.
About 7,900 targets were measured; listed, in parts, are those with a hit and a random draw of the rest. About 0.6% of all pairs of compound and target were hits. Values without a mark were called inactive.

compound: COc1cccc2cc(-c3nc([C@H]4CC[C@H](C(=O)O)CC4)n4ncnc(N)c34)[nH]c12; assay: log2 fold change, soluble protein after heating vs DMSO (PISA); higher = thermal stabilisation; K562 cells, 10 uM, 30 min; active = over 0.2 and 3.5 SD of the protein, either way, in both replicates (recomputed)
How it was run: (§1)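 Soluble protein was defined as the supernatant after 21,000xg for 90 min. It came from K562 cells at 2×10^6 cells/mL given 10 μM compound for 30 min, heated in aliquots for 3 min across 48°C-58°C, pooled, and extracted in PBS with 0.5% NP-40 at 4°C, and was quantified by TMTpro 16plex LC-MS/MS with equalised channel sums. Thermal stability against control samples, from duplicates, is reported as log2 fold change.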

UniProt Q5JRX3, sequence (Q5JRX3 whole entry, looked up): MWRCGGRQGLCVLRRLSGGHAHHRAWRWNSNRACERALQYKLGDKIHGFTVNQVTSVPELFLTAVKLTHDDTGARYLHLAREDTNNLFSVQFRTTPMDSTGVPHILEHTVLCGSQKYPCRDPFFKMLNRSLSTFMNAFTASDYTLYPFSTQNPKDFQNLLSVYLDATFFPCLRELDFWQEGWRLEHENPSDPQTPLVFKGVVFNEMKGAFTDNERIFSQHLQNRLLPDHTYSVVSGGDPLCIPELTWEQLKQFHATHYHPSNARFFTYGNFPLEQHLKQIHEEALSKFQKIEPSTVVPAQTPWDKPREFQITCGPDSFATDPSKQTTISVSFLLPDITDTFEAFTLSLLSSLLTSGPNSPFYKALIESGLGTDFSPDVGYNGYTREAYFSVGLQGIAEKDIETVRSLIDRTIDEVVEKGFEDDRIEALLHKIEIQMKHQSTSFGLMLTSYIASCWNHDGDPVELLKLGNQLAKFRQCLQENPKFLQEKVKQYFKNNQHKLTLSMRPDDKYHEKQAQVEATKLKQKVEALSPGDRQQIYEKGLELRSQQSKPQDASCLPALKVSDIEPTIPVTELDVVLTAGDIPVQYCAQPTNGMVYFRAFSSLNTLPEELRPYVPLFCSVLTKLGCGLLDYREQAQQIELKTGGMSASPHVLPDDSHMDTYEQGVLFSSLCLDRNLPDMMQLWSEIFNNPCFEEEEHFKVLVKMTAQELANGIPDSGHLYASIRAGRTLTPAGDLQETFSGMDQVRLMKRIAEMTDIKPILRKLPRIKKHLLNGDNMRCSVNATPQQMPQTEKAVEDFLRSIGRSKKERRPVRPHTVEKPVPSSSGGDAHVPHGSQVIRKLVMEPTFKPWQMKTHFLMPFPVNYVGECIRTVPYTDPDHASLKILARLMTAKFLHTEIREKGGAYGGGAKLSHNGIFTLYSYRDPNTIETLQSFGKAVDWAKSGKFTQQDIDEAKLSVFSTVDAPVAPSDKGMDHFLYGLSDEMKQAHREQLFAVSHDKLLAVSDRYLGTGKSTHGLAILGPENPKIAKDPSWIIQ
UniProt Q9UBV8, sequence (Q9UBV8 whole entry, looked up): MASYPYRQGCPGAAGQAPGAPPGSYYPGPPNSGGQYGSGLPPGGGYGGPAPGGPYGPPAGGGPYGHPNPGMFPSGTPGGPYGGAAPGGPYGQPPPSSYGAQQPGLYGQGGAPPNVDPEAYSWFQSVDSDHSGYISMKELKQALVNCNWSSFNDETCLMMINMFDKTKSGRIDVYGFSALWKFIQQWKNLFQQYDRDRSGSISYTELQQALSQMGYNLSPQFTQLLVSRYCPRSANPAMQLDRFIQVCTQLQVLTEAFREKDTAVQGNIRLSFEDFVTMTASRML
UniProt P28340, sequence (P28340 whole entry, looked up): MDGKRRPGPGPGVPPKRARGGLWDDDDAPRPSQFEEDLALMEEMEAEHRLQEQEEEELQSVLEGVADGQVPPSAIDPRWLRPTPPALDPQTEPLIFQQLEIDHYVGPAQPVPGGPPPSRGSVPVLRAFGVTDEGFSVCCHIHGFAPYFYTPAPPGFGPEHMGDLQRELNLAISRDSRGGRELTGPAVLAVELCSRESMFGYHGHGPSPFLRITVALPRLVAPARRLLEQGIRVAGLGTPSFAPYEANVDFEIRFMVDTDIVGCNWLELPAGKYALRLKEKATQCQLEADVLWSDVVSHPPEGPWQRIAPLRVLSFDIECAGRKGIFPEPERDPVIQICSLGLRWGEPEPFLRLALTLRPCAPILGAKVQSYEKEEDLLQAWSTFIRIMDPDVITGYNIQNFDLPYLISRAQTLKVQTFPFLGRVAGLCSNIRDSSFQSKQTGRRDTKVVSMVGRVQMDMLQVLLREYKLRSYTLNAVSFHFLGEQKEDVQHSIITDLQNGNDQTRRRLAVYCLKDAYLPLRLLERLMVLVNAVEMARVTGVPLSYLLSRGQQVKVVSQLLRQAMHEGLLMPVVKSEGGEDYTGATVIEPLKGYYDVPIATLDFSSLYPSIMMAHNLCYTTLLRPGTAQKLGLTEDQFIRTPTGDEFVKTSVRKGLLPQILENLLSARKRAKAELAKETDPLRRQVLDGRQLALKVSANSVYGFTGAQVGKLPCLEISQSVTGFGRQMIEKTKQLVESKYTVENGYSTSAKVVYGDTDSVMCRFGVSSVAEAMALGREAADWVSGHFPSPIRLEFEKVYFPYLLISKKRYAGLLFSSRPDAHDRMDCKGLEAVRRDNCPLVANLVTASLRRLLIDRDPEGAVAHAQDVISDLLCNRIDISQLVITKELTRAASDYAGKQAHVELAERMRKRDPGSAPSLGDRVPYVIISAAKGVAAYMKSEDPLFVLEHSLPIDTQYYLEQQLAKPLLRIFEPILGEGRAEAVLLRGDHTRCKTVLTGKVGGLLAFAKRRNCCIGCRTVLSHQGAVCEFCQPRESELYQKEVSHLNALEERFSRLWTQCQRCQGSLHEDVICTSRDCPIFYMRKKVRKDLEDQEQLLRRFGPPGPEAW
UniProt Q9NP80, sequence (Q9NP80 whole entry, looked up): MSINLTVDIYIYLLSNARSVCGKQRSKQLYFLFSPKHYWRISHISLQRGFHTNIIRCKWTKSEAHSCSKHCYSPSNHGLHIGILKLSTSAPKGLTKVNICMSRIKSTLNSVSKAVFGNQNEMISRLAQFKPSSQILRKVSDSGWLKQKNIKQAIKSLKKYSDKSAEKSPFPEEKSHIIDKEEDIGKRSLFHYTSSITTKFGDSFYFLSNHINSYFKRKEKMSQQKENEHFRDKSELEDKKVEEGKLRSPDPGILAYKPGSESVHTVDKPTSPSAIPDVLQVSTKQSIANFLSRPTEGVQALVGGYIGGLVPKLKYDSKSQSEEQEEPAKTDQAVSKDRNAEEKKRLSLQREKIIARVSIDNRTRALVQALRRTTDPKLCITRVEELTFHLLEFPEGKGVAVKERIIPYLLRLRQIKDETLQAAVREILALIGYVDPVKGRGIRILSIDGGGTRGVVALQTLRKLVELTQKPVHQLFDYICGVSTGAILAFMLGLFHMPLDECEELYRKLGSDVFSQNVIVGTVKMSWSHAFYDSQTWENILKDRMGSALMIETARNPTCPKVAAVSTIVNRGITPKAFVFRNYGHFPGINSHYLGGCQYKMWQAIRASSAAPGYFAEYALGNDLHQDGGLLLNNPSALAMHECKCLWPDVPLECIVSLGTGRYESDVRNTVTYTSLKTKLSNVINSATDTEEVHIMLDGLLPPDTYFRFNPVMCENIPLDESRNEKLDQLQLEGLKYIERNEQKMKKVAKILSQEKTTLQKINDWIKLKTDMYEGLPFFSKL
UniProt P49585, sequence (P49585 whole entry, looked up): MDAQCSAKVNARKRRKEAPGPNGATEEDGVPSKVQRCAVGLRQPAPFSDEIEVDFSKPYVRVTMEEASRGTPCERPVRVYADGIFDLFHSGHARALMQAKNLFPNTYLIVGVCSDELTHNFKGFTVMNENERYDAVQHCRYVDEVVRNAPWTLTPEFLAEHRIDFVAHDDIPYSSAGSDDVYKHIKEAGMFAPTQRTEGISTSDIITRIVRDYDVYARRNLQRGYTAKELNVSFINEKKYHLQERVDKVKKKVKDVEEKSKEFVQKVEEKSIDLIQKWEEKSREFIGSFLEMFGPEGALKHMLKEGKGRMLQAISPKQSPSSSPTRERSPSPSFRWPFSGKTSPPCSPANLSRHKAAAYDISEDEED
UniProt Q9Y3C6, sequence (Q9Y3C6 whole entry, looked up): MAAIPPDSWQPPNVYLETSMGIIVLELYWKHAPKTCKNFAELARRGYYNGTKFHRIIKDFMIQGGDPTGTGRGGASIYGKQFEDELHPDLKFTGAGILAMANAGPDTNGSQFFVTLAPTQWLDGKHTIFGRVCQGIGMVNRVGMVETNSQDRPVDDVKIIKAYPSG
UniProt Q13362, sequence (Q13362 whole entry, looked up): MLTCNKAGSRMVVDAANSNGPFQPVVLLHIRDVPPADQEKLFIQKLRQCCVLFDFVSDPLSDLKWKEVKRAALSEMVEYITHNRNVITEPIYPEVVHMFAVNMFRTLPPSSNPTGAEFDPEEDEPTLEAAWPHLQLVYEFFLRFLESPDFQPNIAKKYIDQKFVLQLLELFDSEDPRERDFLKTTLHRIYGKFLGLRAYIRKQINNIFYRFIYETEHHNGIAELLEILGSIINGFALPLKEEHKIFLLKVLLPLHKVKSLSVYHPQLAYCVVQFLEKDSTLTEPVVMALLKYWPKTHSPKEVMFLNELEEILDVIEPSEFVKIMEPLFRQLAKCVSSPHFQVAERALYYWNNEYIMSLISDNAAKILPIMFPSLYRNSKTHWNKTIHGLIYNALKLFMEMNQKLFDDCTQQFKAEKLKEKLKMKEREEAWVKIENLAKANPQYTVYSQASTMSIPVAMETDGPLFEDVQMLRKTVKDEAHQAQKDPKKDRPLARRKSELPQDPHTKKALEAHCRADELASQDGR
UniProt Q96AD5, sequence (Q96AD5 whole entry, looked up): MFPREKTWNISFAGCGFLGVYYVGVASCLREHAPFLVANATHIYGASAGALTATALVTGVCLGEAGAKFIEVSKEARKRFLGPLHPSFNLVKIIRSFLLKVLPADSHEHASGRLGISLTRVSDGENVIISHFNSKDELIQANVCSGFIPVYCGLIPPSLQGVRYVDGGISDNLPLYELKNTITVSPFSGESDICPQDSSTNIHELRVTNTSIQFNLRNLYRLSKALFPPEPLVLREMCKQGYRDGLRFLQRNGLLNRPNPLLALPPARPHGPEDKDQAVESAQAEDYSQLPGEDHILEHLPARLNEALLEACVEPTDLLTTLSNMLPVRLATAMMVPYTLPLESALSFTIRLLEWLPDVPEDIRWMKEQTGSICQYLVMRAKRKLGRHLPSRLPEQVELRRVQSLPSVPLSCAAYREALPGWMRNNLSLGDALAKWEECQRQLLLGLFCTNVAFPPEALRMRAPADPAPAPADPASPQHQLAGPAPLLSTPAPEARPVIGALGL
UniProt Q9Y2Y1, sequence (Q9Y2Y1 whole entry, looked up): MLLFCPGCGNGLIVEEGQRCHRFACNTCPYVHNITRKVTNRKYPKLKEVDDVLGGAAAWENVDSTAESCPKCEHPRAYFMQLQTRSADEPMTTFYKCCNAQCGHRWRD
UniProt P06454, sequence (P06454 whole entry, looked up): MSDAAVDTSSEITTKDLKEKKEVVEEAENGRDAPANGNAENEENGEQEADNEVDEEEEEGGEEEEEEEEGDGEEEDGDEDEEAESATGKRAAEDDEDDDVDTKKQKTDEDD

Target	log2 fold change
POLR3K (UniProt Q9Y2Y1)	0.044
PPP2R5C isoform 4 (UniProt Q13362)	0.002
PCYT1A (UniProt P49585)	-0.037
PEF1 (UniProt Q9UBV8)	0.058
PITRM1 isoform 2 (UniProt Q5JRX3)	0.035
PURA (UniProt Q00577)	-0.113
PPIL1 (UniProt Q9Y3C6)	-0.017
PIKFYVE (UniProt Q9Y2I7)	-0.044
PNPLA8 (UniProt Q9NP80)	0.047
PNPLA2 (UniProt Q96AD5)	0.029
PGGT1B (UniProt P53609)	0.058
PI4K2A (UniProt Q9BTU6)	0.005
PRPF40A (UniProt O75400)	-0.045
POLD1 (UniProt P28340)	0.047

compound: CS(=O)(=O)CCNCc1ccc(-c2ccc3ncnc(Nc4ccc(OCc5cccc(F)c5)c(Cl)c4)c3c2)o1 [lapatinib]; assay: as above
How it was run: as §1

Target	log2 fold change
PPP6R1 (UniProt Q9UPN7)	0.016
PLIN2 (UniProt Q99541)	-0.093
PELP1 (UniProt Q8IZL8)	0.031
PCGF2 (UniProt P35227)	-0.058
PTPN23 (UniProt Q9H3S7)	-0.012
PBK (UniProt Q96KB5)	-0.001
POTEI (UniProt P0CG38)	-0.006
PDE4DIP isoform 4 (UniProt Q5VU43)	-0.005
PSMD2 (UniProt Q13200)	0.077
PPT2 isoform 3 (UniProt Q9UMR5)	0.035
PLA2G15 (UniProt Q8NCC3)	-0.001
PRPF38B (UniProt Q5VTL8)	0.027
PELO (UniProt Q9BRX2)	-0.06
PIGT (UniProt Q969N2)	0.027
PRKCQ (UniProt Q04759)	0.041
PDCD6IP (UniProt Q8WUM4)	-0.04
PRIM2 (UniProt P49643)	-0.005
POLR2B (UniProt P30876)	-0.018
PIP4P2 (UniProt Q8N4L2)	0.03

Target	log2 fold change
PTMA (UniProt P06454)	-0.016
POLD3 (UniProt Q15054)	0.098
PCTP (UniProt Q9UKL6)	0.052
PSMC3 (UniProt P17980)	0.047
POLR3K (UniProt Q9Y2Y1)	0.057
PPP2R5C isoform 4 (UniProt Q13362)	0.053
PCYT1A (UniProt P49585)	0.018
PEF1 (UniProt Q9UBV8)	0.032
PITRM1 isoform 2 (UniProt Q5JRX3)	-0.04
PURA (UniProt Q00577)	0.104
PPIL1 (UniProt Q9Y3C6)	-0.051
PIKFYVE (UniProt Q9Y2I7)	-0.098
PNPLA8 (UniProt Q9NP80)	-0.022
PNPLA2 (UniProt Q96AD5)	-0.032
PGGT1B (UniProt P53609)	-0.019
PI4K2A (UniProt Q9BTU6)	0
PRPF40A (UniProt O75400)	0.018
POLD1 (UniProt P28340)	0.01

compound: CS(=O)(=O)N1CCN(Cc2cc3nc(-c4cccc5[nH]ncc45)nc(N4CCOCC4)c3s2)CC1 [pictilisib]; assay: as above
How it was run: as §1

Target	log2 fold change
PPP6R1 (UniProt Q9UPN7)	0
PLIN2 (UniProt Q99541)	0.023
PELP1 (UniProt Q8IZL8)	-0.074
PCGF2 (UniProt P35227)	-0.02
PTPN23 (UniProt Q9H3S7)	0.037
PBK (UniProt Q96KB5)	0.086
POTEI (UniProt P0CG38)	0.012
PDE4DIP isoform 4 (UniProt Q5VU43)	0.042
PSMD2 (UniProt Q13200)	-0.059
PPT2 isoform 3 (UniProt Q9UMR5)	0.024
PLA2G15 (UniProt Q8NCC3)	-0.01
PRPF38B (UniProt Q5VTL8)	0.065
PELO (UniProt Q9BRX2)	-0.111
PIGT (UniProt Q969N2)	-0.007
PRKCQ (UniProt Q04759)	-0.053
PDCD6IP (UniProt Q8WUM4)	0.009
PRIM2 (UniProt P49643)	0.086
POLR2B (UniProt P30876)	0.076
PIP4P2 (UniProt Q8N4L2)	0.061

Target	log2 fold change
PTMA (UniProt P06454)	0.001
POLD3 (UniProt Q15054)	0.004
PCTP (UniProt Q9UKL6)	0.392 (active)
PSMC3 (UniProt P17980)	0.013
POLR3K (UniProt Q9Y2Y1)	-0.04
PPP2R5C isoform 4 (UniProt Q13362)	0.021
PCYT1A (UniProt P49585)	0.03
PEF1 (UniProt Q9UBV8)	-0.076
PITRM1 isoform 2 (UniProt Q5JRX3)	-0.032
PURA (UniProt Q00577)	-0.071
PPIL1 (UniProt Q9Y3C6)	-0.028
PIKFYVE (UniProt Q9Y2I7)	-0.047
PNPLA8 (UniProt Q9NP80)	0.118
PNPLA2 (UniProt Q96AD5)	0.02
PGGT1B (UniProt P53609)	0.037
PI4K2A (UniProt Q9BTU6)	0.049
PRPF40A (UniProt O75400)	-0.027
POLD1 (UniProt P28340)	0
